Screens from PubChem BioAssay.
Most compounds without a hit are left out; they make up all but 2.8% or so of the library.
ATXN2 expr inh: reduces ATXN2 reporter expression in HEK-293 cells; 0.72% of 360,000 active; Potency, µM (highest dose often 57 µM), for inactives: at the highest dose activity change, negative = inhibition, hits mostly inhibitors; HEK-293 ATXN2-luciferase reporter, luminescence, 24 h; AID 1745845; also: % is scaled to controls: 0 for no effect and ±100 for the full control effect; nearly all actives have a fitted effect of over 55% in size
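ATXN2-luciferase reporter cells (luciferase flanked by upstream and downstream ATXN2 gene portions) were treated 24 h at 37 °C with compounds at up to 57 uM. SteadyGlo luminescence gave expression; GF-AFC fluorescence gave viability.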
HTT cytoprotect: protects HTT-Q103 PC12 cells, measured by ATP; PC12 HTT-Q103 induced, cytoprotection, ATP luminescence, 40 h; Potency, µM (highest dose often 56.4 µM), for the others: cytoprotection (ATP increase), hits mostly activators; 0.14% of 230,000 active; AID 1471; also: % of control where 0% means no effect; nearly all actives have a fitted effect of over 45% in size
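PC12 cells with ecdysone-inducible HTT exon 1 Q103-GFP, induced with 100 nM tebufenozide and co-treated with library compounds in a dose series (1536-well, 1500 cells/well). Cytoprotection read as ATP content by ATPlite luminescence.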
TGFb SMAD3 inh: TGF-b pathway inhibition; HepG2 CAGA-GFP TGF-b/SMAD3 reporter, GFP fluorescence, 18 h; TGF-beta stimulated, 500 pg/mL final; Potency, µM (titrated, usually from 46.1 µM), inactives show top-dose activity, negative = inhibition, usual class: inhibitors; 1.2% of 410,000 active; AID 588855; also: % is scaled to controls: 0 for no effect and ±100 for the full control effect; nearly all actives have a fitted effect of over 65% in size
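Read-out: total well GFP (ex488/em500-530) summed from mean per-cell fluorescence. Cells: HEPG2 CAGA-GFP, 1% FBS DMEM, 18 h at 37 degrees C with 500 pg/mL final TGF-beta. Unstimulated wells served as the full-inhibition control; stimulated DMSO wells = 0%.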
HttQ103 aggreg: mutant huntingtin aggregation inhibition | 1.1% of 220,000 active | Potency, µM (doses to about 46.1 µM), without a hit: top-dose activity change, negative = inhibition, actives largely listed as inhibitors | AID 1688 | PC12 HttQ103-GFP aggregates, Acumen cytometry, 40 h; also: % is scaled to controls: 0 for no effect and ±100 for the full control effect; nearly all actives have a fitted effect of over 60% in size
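Multiplexed with ATP-based cell death, this channel scores GFP aggregates in PC12 cells expressing inducible HTTex1-Q103-GFP. Induction used 100 nM tebufenozide; compounds were tested in concentration series.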
ATXN viability: cell viability loss in ATXN counter-screen; S2 cells (HEK-293 line with an ATXN2-luciferase reporter) viability, CellTiter-Fluor protease fluorescence, 24 h; 0.49% of 400,000 active; Potency, µM (top dose mostly 56.7 µM), most hits filed as cytotoxic; also: nearly all actives have a fitted effect of over 40% in size
HepG2 tox: kills HepG2 cells in TGF-b inhibitor counter-screen. HepG2 CAGA-GFP viability, ATP luminescence, 18 h. Potency, µM (titrated, usually from 46.1 µM), inactives show at the top dose activity change, negative = cytotoxicity, usual class: cytotoxic. 0.76% of 410,000 active
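CellTiter-Glo luminescence gave cytotoxicity after 18 hours at 37 degrees C. The cells were HepG2 CAGA-GFP in 1% FBS DMEM, stimulated with 500 pg/mL TGF-beta after compound addition. %Activity was normalised to no-cell wells (complete cell-killing) and DMSO (no toxicity), and curves were fitted and classified.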
* marks the source's active call; other numbers are inactive results; i = inactive; ? = inconclusive; . = no result shown; ! = a repeat was not active; [ ] = remark or other dose. Calls follow the shape of the dose curve; as a rule, active = well fitted curve in the direction sought with a large enough effect; inconclusive = small, poorly fitted or top-dose-only effect, or another doubt; inactive = no such curve, though single readings can be large; an effect the other way counts as inactive or inconclusive. Potency is read from the fitted curve at half-maximal effect.

SMILES | ATXN2 expr inh | HTT cytoprotect | TGFb SMAD3 inh | HttQ103 aggreg | ATXN viability | HepG2 tox
O=C(O)[C@@H]1CN[C@@H](C(=O)O)C1 | . | -47% | . | . | . | .
CC(C)(C)NC(=S)Nc1ccc(Nc2ccccc2)cc1 | -14% | -37% | ? | -3% | ? | 13µM*
CNS(=O)(=O)c1cc(-c2nnc(Nc3ccc(NC(C)=O)cc3)c3ccccc23)ccc1C | 13% | . | ? | . | i | 13%
COC(=O)C(Cc1c[nH]c2ccccc12)NC(=O)COc1ccc(Cl)cc1Cl (stereo unspecified) | . | . | 11µM* | . | . | -63%
O=C(C[n+]1cccc(I)c1)c1ccc(F)cc1 | . | . | 17% | . | . | -5%
NC(=O)C1CCN(C2=C(NS(=O)(=O)c3ccc(Br)cc3)C(=O)c3ccccc3C2=O)CC1 | ? | . | ? | . | ? | -98%
Cc1cccc(NC(=S)NCC(C)CSc2ccc(Cl)cc2)c1 (stereo unspecified) | . | -86% | 13µM* | ? | i | 14µM*
N#Cc1ccc(S(=O)(=O)N2CCN(c3nc(-c4cccs4)nc4ccccc34)CC2)cc1 | . | . | 7% | . | . | 11%
N[C@H](C(=O)O)c1ccc(O)cc1 | 1%[25.6 µM] | . | . | . | i | .
O=C(CCN1C(=O)C2C3C=CC(C4CC34)C2C1=O)Oc1cccc2cccnc12 (stereo unspecified) | ? | -14% | 5µM* | -3% | i | 6.3µM*
O=S(=O)(N1CCN(c2nc(-c3cccs3)nc3ccccc23)CC1)C(F)(F)F | . | . | 18% | . | . | -21%
Cn1c2c(c(=O)n(C)c1=O)C(C(F)(F)F)(C(F)(F)F)N=C(c1ccc(Cl)cc1)N2 | ? | -65% | 1.8µM* | 1.3µM* | ? | -24%
CC(C)NC(=O)CSc1nnc(-c2ccc(F)cc2)c2ccccc12 | -2% | 13µM* | ? | 25% | i | 14%
Cc1ccc(C(=O)O[C@@H](C(=O)O)[C@@H](OC(=O)c2ccc(C)cc2)C(=O)O)cc1 (tested in a mixture with another compound) | . | -21%[1.9 µM] | . | . | . | .
CC(C)C[C@H]1CN([C@@H](Cc2ccccc2)CN2CCC[C@@H]2CN2C(=O)C(=O)NC[C@@H]2Cc2ccccc2)C(=O)C(=O)N1CCc1ccccc1 | ? | . | ? | . | 25µM* | -91%
COc1ccc(NC(=O)C2Cc3c(-c4ccc5c(c4)OCO5)ccnc3O2)cc1OC (stereo unspecified) | ? | . | -6% | . | 2.5µM* | -38%
Cc1ccc(NC(=O)CN2C(=O)NC(Cc3c[nH]c4ccccc34)C2=O)cc1S(=O)(=O)N1CCCCC1 (stereo unspecified) | -24% | 29%[10 µM] | 10µM* | 26% | ? | -7%
Cc1nc2ccccc2nc1N/N=C/c1ccc(O)cc1 | 42% | 15%[10 µM] | -6% | 10%[9.22 µM] | i | -16%
O=C(CSc1nnc2ncccn12)N1CCCCCC1 | 0% | -14% | -5% | 0.56µM* | i | 3%
CCOc1ccc(-c2cc(C(=O)NCCCn3ccnc3)c3cc(Br)ccc3n2)cc1 | -18% | . | 14µM* | . | ? | -92%
N#C/C(=C(/O)COC(=O)c1ccc2c(c1)OCCO2)c1nc2ccccc2[nH]1 | 9% | -3% | -6% | 12% | ? | 16µM*
CCN1C(=O)C(=Cc2cccc(OC)c2Oc2ccc([N+](=O)[O-])cc2[N+](=O)[O-])SC1=S | 22µM* | . | 0% | . | 13µM* | -14%
CCCC(=O)N(C)c1ccc(/C=C2\C=Cc3ccccc32)cc1 | . | . | -23% | . | . | -53%
CN1CCN(c2ccccc2NC(=O)c2ccc([N+](=O)[O-])o2)CC1 | ? | . | ? | . | ? | 2.5µM*
O=C(NCc1ccc(Cl)cc1)c1cc2ccc3cccnc3c2[nH]1 | . | . | -4% | . | . | -17%
SMILES | ATXN2 expr inh | HTT cytoprotect | TGFb SMAD3 inh | HttQ103 aggreg | ATXN viability | HepG2 tox
C#CCN(C[C@@H]1[C@@H](OC(=O)NCc2ccc(OC)c(OC)c2)[C@@H](OC(=O)NCc2ccc(OC)c(OC)c2)Cn2c(=O)n(CCCCCC)c(=O)n21)S(=O)(=O)c1ccc(C)cc1 | 6% | . | -9% | . | i | 0%
COc1ccc(OC)c(C2/C(=C(/O)c3cnn(-c4ccccc4)c3C)C(=O)C(=O)N2CCN(C)C)c1 (stereo unspecified) | 6% | -14% | 0% | 10µM* | i | -16%
COC(=O)N1C(/C=C/c2ccc3c(c2)OCO3)=Cc2ccccc2C1CC(C)=O (stereo unspecified) | . | -4%[10 µM] | . | . | . | .
CCOC(=O)C1=C(Cc2ccc(Cl)cc2)C(=O)c2ccccc2C1=O | 20µM* | -70% | ? | 19% | . | 11µM*
CN(C)C1CCC(CC2CCc3ccccc32)CC1 (stereo unspecified) | . | . | -20% | . | . | 12%
c1cncc(-c2nc(N3CCOCC3)c3ccccc3n2)c1 | -16% | -7% | -6% | 0.89µM* | ? | -5%
Cc1c(C(=O)O)[nH]c2ccc([N+](=O)[O-])cc12 | 2%[11.3 µM] | . | -18% | 15% | ? | -6%
Cc1cccc(NC(=O)c2ccc([N+](=O)[O-])s2)n1 | . | . | 14µM* | . | i | -104%
CSc1nc2ccc(NS(=O)(=O)c3c(Cl)cccc3Cl)cc2s1 | 3% | 9%[10 µM] | -29% | 3% | i | -73%
COc1ccc(/C=C2/Sc3ccc(C(=O)NCCCN4CCOCC4)cc3NC2=O)cc1OC | -38% | . | 14µM* | . | ? | 20µM*
Oc1cc(NCCN2CCOCC2)cc2cccnc12 | 32µM* | . | ? | . | ? | -94%
Cc1ccc(/C=C/C(=O)N2CCN(c3ncccn3)CC2)o1 | 0% | 1%[10 µM] | 10µM* | ? | ? | -27%
O=C1[C@@H]2[C@@H](C(=O)N1c1ccc(OCc3ccccc3)cc1)[C@@H]1c3ccccc3[C@@H]2[n+]2ccccc21 | . | -2%[10 µM] | . | . | . | .
